A number with no mark means an inactive call. For part of these data: Entries with a potency or affinity are not part of this list. Activity calls are given as the source filed them. Unless noted, the rule behind the calls is not given here.

By inhibition is commonly meant the relative decrease from the control value, in per cent.

A short description of experiment [1]: antimalarial activity against Dd2 strain (AID 2302;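 active = growth inhibition above 50% at the single 2 µM test dose, taken to imply half-maximal potency below 2 µM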;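 note: 0% = DMSO untreated growth and 100% = chloroquine plus artemisinin killed control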). To be noted: P. falciparum Dd2 in RBCs, LDH growth readout, 72 h; at 2 µM; hits give high values.
A short description of experiment [2]: human hepatoma cell viability loss – ATP luminescence, cytotoxicity control for P. falciparum antimalarial project, primary screen (AID 2303;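 active = inhibition above 50%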;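 note: 0% = DMSO wells and 100% = digitonin-killed cells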). To be noted: HepG2 viability, 24-48 h, at 10 µM, hits give high values.
For experiment [3], the target named is L-lactate dehydrogenase (Plasmodium falciparum (isolate CDC / Honduras)) (UniProt Q27743). In words: PfLDH activity inhibition – cell lysate, 3D7 strain, counter-screen for P. falciparum growth inhibition project (AID 2304).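 Note: 0% = vehicle and 100% = reference inhibitor.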 To be noted: P. falciparum 3D7 crude extract, LDH APAD/NBT absorbance; at 2 µM; hits give high values. (In general: A counterscreen serves to expose hits that act by an unwanted route or on another target.)
Chain of L-lactate dehydrogenase (Plasmodium falciparum (isolate CDC / Honduras)) (Q27743 whole entry, looked up): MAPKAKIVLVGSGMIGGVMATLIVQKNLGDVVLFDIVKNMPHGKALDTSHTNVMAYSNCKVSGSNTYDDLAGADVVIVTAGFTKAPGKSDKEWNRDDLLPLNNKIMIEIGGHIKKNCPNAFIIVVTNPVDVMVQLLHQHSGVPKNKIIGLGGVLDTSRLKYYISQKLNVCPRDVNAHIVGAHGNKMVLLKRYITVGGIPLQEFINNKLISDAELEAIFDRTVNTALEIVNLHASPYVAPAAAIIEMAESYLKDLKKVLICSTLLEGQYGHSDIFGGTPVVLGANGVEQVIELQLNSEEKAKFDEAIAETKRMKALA

Experiment [4] in a line: inhibition of 3D7 malaria parasite growth – strain 3D7 (AID 2306).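 Note: 0% = DMSO wells and 100% = chloroquine plus artemisinin control wells.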 The settings on record: P. falciparum 3D7 erythrocytic growth, LDH absorbance, 72 h; at 2 µM; hits give high values.
Experiment [5] deals with Calcium-dependent protein kinase 1 (Plasmodium falciparum (isolate 3D7)) (UniProt P62344). In words: PfCDPK1 kinase inhibitors, biochemical, TCAMS library (AID 1159585; cut-off not given, nearly all actives have IC50 up to about 0.98 µM;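 note: inhibitors leave more ATP so luminescence rises with inhibition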). To be noted: recombinant PfCDPK1, Kinase-Glo ATP depletion luminescence. In general terms: In Kinase-Glo more light means more ATP remaining.
Chain of Calcium-dependent protein kinase 1 (Plasmodium falciparum (isolate 3D7)) (P62344 whole entry, looked up): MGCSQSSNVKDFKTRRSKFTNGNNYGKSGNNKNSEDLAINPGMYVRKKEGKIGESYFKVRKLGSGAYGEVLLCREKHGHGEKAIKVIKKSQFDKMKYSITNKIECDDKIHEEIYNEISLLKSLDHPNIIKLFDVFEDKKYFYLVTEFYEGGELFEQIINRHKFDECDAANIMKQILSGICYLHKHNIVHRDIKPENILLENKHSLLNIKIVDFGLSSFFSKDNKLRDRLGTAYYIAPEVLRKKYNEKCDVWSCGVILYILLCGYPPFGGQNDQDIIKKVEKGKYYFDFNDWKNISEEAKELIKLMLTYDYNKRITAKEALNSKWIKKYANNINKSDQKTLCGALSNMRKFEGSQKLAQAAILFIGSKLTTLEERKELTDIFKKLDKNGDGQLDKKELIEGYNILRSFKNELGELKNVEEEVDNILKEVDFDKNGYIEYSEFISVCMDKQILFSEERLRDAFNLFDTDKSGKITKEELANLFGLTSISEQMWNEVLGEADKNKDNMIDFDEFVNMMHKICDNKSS
Experiment [6] deals with Plasmodium falciparum protein kinase 6 (PK6, PF3D7_1337100) (UniProt Q8IDW1). In words: PfPK6 kinase inhibitors, biochemical, TCAMS library (AID 1159586). To be noted: recombinant PfPK6, Kinase-Glo ATP depletion luminescence.
Chain of Plasmodium falciparum protein kinase 6 (PK6, PF3D7_1337100) (Q8IDW1 1-305): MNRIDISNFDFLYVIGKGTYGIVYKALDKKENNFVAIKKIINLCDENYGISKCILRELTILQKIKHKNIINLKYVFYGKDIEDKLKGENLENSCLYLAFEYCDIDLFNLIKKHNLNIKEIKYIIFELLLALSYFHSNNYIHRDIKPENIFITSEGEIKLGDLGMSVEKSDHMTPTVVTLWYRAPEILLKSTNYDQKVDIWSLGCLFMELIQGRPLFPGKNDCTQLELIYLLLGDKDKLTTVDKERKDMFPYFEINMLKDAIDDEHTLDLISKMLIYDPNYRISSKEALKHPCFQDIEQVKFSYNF
The target in experiment [7] is Protein kinase 7 (PK7), Plasmodium falciparum 3D7 (PF3D7_0213400) (UniProt Q7YTF7). In words: inhibition of Plasmodium PK7 catalytic activity – biochemical, TCAMS antimalarial set, Kinase-Glo luminescence (AID 1159587). To be noted: recombinant PfPK7, Kinase-Glo ATP depletion luminescence.
Chain of Protein kinase 7 (PK7), Plasmodium falciparum 3D7 (PF3D7_0213400) (Q7YTF7 1-343): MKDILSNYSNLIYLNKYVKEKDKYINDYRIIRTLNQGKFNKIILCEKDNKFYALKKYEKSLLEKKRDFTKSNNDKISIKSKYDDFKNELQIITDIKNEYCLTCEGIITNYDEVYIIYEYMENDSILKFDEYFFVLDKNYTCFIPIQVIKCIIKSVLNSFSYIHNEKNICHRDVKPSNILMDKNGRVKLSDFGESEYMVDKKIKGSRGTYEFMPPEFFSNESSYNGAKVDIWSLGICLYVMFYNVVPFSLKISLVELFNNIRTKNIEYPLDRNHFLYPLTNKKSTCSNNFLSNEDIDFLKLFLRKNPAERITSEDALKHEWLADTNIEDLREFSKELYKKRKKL
Experiment [8] deals with Calcium-dependent protein kinase 4 (Plasmodium falciparum (isolate 3D7)) (UniProt Q8IBS5). Nature of the experiment: PfCDPK4 kinase inhibitors, biochemical, TCAMS library (AID 1159588; cut-off not given, nearly all actives have IC50 up to about 0.91 µM). The settings on record: recombinant PfCDPK4, Kinase-Glo ATP depletion luminescence.
Chain of Calcium-dependent protein kinase 4 (Plasmodium falciparum (isolate 3D7)) (Q8IBS5 whole entry, looked up): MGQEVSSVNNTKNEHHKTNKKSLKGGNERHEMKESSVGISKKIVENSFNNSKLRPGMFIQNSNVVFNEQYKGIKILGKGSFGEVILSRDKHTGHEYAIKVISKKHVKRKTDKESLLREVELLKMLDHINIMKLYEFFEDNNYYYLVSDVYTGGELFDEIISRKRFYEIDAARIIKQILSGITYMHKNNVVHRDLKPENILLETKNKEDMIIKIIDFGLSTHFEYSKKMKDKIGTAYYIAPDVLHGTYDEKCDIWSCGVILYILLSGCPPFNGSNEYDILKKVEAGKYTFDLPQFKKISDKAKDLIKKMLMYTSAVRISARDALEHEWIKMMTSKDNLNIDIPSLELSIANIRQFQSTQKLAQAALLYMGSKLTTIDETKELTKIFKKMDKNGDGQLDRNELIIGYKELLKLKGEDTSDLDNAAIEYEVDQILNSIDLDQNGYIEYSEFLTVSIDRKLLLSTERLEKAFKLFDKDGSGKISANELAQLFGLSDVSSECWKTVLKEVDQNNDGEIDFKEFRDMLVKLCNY

Regarding `O=C(Nc1cccc(CN2CCN(C(=O)c3cccc(Cl)c3)CC2)c1)c1cccs1`, the growth inhibition in experiment [1] and in experiment [4] was 94% (active) in each case. Further, the inhibition in experiment [2] is 17%; in experiment [3], -6%. Further, the result in experiment [5], in experiment [6], in experiment [7] and in experiment [8] was inactive.

`O=[N+]([O-])c1cccc(-c2ccc(C=NNc3cc(N4CCCC4)nc(N4CCCC4)n3)o2)c1`: the growth inhibition is 67% (active) in experiment [1] and 100% (active) in experiment [4]. Besides, the inhibition is -6% in experiment [2] and 0% in experiment [3]. Moreover, the outcome in experiment [5], in experiment [6], in experiment [7] and in experiment [8] was inactive.

On to `CCn1cc(CN2CCCC(C(=O)Nc3ccc(-c4nc5ccccc5[nH]4)cc3)C2)c(C)n1` (stereo not drawn), for which the growth inhibition in experiment [1] is 28%; in experiment [4], 100% (active). The results for the inhibition in experiment [2] and in experiment [3] were 22% and 2%, respectively. Also, the outcome in experiment [5], in experiment [6], in experiment [7] and in experiment [8] was inactive.

Take `C=CCOc1cccc2c1CCN(CCN1CCC(NC(=O)c3ccc(-c4ccc(Cl)cc4)cc3)CC1)C2`: the growth inhibition in experiment [1] was 22%; in experiment [4], 93% (active). For the same compound, the inhibition in experiment [2] was 35%; in experiment [3], -2%. The result in experiment [5], in experiment [6], in experiment [7] and in experiment [8] was inactive.

Consider `CCOC(=O)N1CCN(CCCCNc2c3ccc(Cl)cc3nc3ccc(OC)cc23)CC1`, for which the results for the growth inhibition in experiment [1] and in experiment [4] were 98% (active) and 104% (active), respectively. Moreover, the figures for the inhibition in experiment [2] and in experiment [3] were 25% and -5%, respectively. Further, the result in experiment [5], in experiment [6], in experiment [7] and in experiment [8] was inactive.

With `O=C(NCc1ccc(F)cc1)Nc1ccc(-c2cccc(-c3nc4ccc(C(F)(F)F)cc4[nH]3)c2)cc1`, the values for the growth inhibition in experiment [1] and in experiment [4] were 92% (active) and 101% (active), respectively. The inhibition in experiment [2] is 41%; in experiment [3], 3%. For the same compound, the outcome in experiment [5], in experiment [6], in experiment [7] and in experiment [8] was inactive.

With `Cc1cccc2[nH]c(-c3ccc(-c4ccc(CNCc5cccc(N)c5)cc4)cc3)nc12`, the growth inhibition was 84% (active) in experiment [1] and 102% (active) in experiment [4]. In addition, the inhibition in experiment [2] was 12%; in experiment [3], -9%. Further, the outcome in experiment [5], in experiment [6], in experiment [7] and in experiment [8] was inactive.

For the compound `CCC(Nc1noc(-c2c(-c3ccccc3)noc2C)n1)c1ccccc1` (stereo not drawn), the figures for the growth inhibition in experiment [1] and in experiment [4] were 85% (active) and 99% (active), respectively. Further, the inhibition in experiment [2] is 4%; in experiment [3], 1%. The outcome in experiment [5], in experiment [6], in experiment [7] and in experiment [8] was inactive.

Regarding `CCCNC(=O)c1ccc(N2CCC(c3ccccc3C)CC2)nc1`, the growth inhibition is 80% (active) in experiment [1] and 86% (active) in experiment [4]. For the same compound, the inhibition in experiment [2] is 6%; in experiment [3], 2%. The outcome in experiment [5], in experiment [6], in experiment [7] and in experiment [8] was inactive.

As for `CN(C)CCCN1CCN(Cc2ccc(-c3ccc(-c4nc5ccccc5[nH]4)s3)cc2)CC1`, the growth inhibition was 100% (active) in experiment [1] and 102% (active) in experiment [4]. Moreover, the inhibition in experiment [2] was 19%; in experiment [3], 4%. For the same compound, the outcome in experiment [5], in experiment [6], in experiment [7] and in experiment [8] was inactive.

As for `O=C(O[C@@H]1CN[C@H](C#Cc2cc3c(Nc4ccc5c(cnn5Cc5ccccc5)c4)ncnc3s2)C1)N1CCCC1`, the growth inhibition was 87% (active) in experiment [1] and 99% (active) in experiment [4]. For the same compound, the inhibition is 8% in experiment [2] and -1% in experiment [3]. For the same compound, the result in experiment [5], in experiment [6], in experiment [7] and in experiment [8] was inactive.

Take `Fc1cccc(C=NNc2ccnc3cc(Cl)ccc23)c1`: the growth inhibition in experiment [1] is 91% (active); in experiment [4] it was 99% (active). Also, the inhibition in experiment [2] was 6%; in experiment [3], -7%. The outcome in experiment [5], in experiment [6], in experiment [7] and in experiment [8] was inactive.

Regarding `Nc1nc(N)c2c(CCc3ccc4ccccc4c3)cccc2n1`, the values for the growth inhibition in experiment [1] and in experiment [4] were 6% and 102% (active), respectively. Moreover, the inhibition in experiment [2] was 56% (active); in experiment [3] it was -2%. Moreover, the result in experiment [5], in experiment [6], in experiment [7] and in experiment [8] was inactive.

Take `CN1CCN(S(=O)(=O)c2ccc3nccc(Nc4ccc(Oc5ccccc5)cc4)c3c2)CC1`: the growth inhibition in experiment [1] was 91% (active); in experiment [4] it was 98% (active). Further, the inhibition was -9% in experiment [2] and -3% in experiment [3]. The result in experiment [5], in experiment [6], in experiment [7] and in experiment [8] was inactive.

Regarding `O=C(C=Cc1ccc(Cl)c(Cl)c1)NCCCCCN1CCCC(CCCNC(=O)c2cccs2)C1` (stereo not drawn), the values for the growth inhibition in experiment [1] and in experiment [4] were 0% and 89% (active), respectively. The inhibition in experiment [2] was 24%; in experiment [3] it was 1%. For the same compound, the result in experiment [5], in experiment [6], in experiment [7] and in experiment [8] was inactive.

For the compound `CN1CCC(Oc2ccc(Nc3nccc(NCC(O)c4ccccc4)n3)cc2Cl)CC1` (stereo not drawn), the growth inhibition is 99% (active) in experiment [1] and 102% (active) in experiment [4]. In addition, the inhibition in experiment [2] was 46%; in experiment [3] it was 0%. The result in experiment [5], in experiment [6], in experiment [7] and in experiment [8] was inactive.

`C#Cc1cccc(NC(=O)[C@H](CC2CCCCC2)Nc2ccc(C#N)c3ccccc23)c1`: the growth inhibition in experiment [1] is 99% (active); in experiment [4], 100% (active). Further, the results for the inhibition in experiment [2] and in experiment [3] were 48% and -1%, respectively. Further, the outcome in experiment [5], in experiment [6], in experiment [7] and in experiment [8] was inactive.

Turning to `OCC1CCCCN1Cc1cccc(-c2cccc(-c3nc4ccccc4[nH]3)c2)c1` (stereo not drawn), the growth inhibition in experiment [1] is 4%; in experiment [4], 95% (active). In addition, the results for the inhibition in experiment [2] and in experiment [3] were 24% and 0%, respectively. Besides, the outcome in experiment [5], in experiment [6], in experiment [7] and in experiment [8] was inactive.

In the case of `Cc1ccc(Nc2ccnc(Nc3ccc(F)c(Cl)c3)n2)cc1O`, the growth inhibition in experiment [1] is 52% (active); in experiment [4] it was 101% (active). Moreover, the inhibition in experiment [2] is 9%; in experiment [3] it was -4%. Further, the result in experiment [5], in experiment [6], in experiment [7] and in experiment [8] was inactive.

`O=C(NCCCCCN1CCCN(C(=O)Nc2ccc(F)c(C(F)(F)F)c2)CC1)[C@@H]1C[C@H]1c1ccc(Cl)c(Cl)c1`: the results for the growth inhibition in experiment [1] and in experiment [4] were 1% and 90% (active), respectively. In addition, the inhibition in experiment [2] was 61% (active); in experiment [3], 2%. For the same compound, the outcome in experiment [5], in experiment [6], in experiment [7] and in experiment [8] was inactive.

As to `Cc1cc(NC(=O)CCCN2CCN(c3cccc(Cl)c3Cl)CC2)ccc1N1CCN(C(C)C)CC1`, the growth inhibition in experiment [1] is 53% (active); in experiment [4] it was 102% (active). Further, the inhibition is 86% (active) in experiment [2] and -1% in experiment [3]. The result in experiment [5], in experiment [6], in experiment [7] and in experiment [8] was inactive.

These data come from PubChem BioAssay.
